# Shown are actives, neighbours in structure and some others; about 19% of the full set was active somewhere.
# IL-1B inflam inh: qHTS for Inhibitors of Inflammasome Signaling: IL-1-beta AlphaLISA Primary Screen. AID 743279, 2014. 360,000 tested, 4.7% active. THP-1 LPS/ATP IL-1B secretion, AlphaLISA, 16 h; stronger effect = lower value. activity change, % at 57.5 µM; in the data active = activity change below about -50%; inconclusive = mostly about -30% to -49%
#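 THP-1 cells pretreated 1 hr with compounds (up to 57.5 uM final), then stimulated with LPS (250 ng/mL final) plus ATP (1.25 mM final); secreted IL-1B measured by AlphaLISA after 16 hr, decreased signal indicating inhibition.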
# HT1080NT lethal: qHTS for induction of synthetic lethality in tumor cells producing 2HG: qHTS for the HT-1080-NT fibrosarcoma cell line; HT-1080-NT fibrosarcoma viability, CellTiter-Glo ATP luminescence, 48 h; Potency, µM (top dose mostly 46.1 µM), usual class: cytotoxic; 360,000 tested, 1.6% active;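 also: NT is the 2HG producing partner of a matched IDH1 knockdown line; nearly all actives have a fitted effect of over 55% in size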
#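 Toxicity toward the 2HG-producing NT line was scored as %Activity, normalised to DMSO and no-cell wells, from CellTiter-Glo luminescence after 48 hours' treatment.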
# TDP1 cell noCPT: qHTS for Inhibitors of human tyrosyl-DNA phosphodiesterase 1 (TDP1): qHTS in cells in absence of CPT. DT40 Tdp1-/- hTDP1 cells, no CPT, ATP luminescence, 48 h. Potency, µM (series often up to 46.2 µM), hits mostly inhibitors. 420,000 tested, 15% active. AID 686978, 2013; also: nearly all actives have a fitted effect of over 55% in size
#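 Seeded 400 DT40-hTDP1 cells/well (vehicle DMSO, no 20 nM CPT); pinned compounds; ≥48 hr at 37 °C; CellTiter-Glo luminescence as viability measure.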
# DT40 TDP1 CPT: qHTS for Inhibitors of human tyrosyl-DNA phosphodiesterase 1 (TDP1): qHTS in cells in presence of CPT; Potency, µM (series often up to 46.2 µM), most hits filed as inhibitors; chicken DT40 Tdp1-/-;hTDP1 cells + 20 nM CPT, ATP luminescence, 48 h; 420,000 tested, 12% active; AID 686979, 2013; also: nearly all actives have a fitted effect of over 55% in size
#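 Cell growth measured by CellTiter-Glo luminescence after a minimum 48 h, 37 C compound exposure with 20 nM CPT in Tdp1-knockout DT40 cells stably expressing hTDP1, seeded 400/well; qHTS titration format.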
# HT1080 IDH1KD tx: qHTS for induction of synthetic lethality in tumor cells producing 2HG: qHTS for the HT-1080-IDH1KD cell line; HT-1080 IDH1 knockdown viability, ATP luminescence, 48 h; Potency, µM (titrated, usually from 46.1 µM), most hits filed as cytotoxic; 360,000 tested, 2% active; AID 686971, 2013
#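 In this qHTS, HT-1080 cells depleted of IDH1 are exposed for 48 h at 37 °C to compound titrations. Toxicity is scored from CellTiter-Glo luminescence, with DMSO as full viability and medium alone as none.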
# Numbers stand for hits; 0 = inactive; ? = inconclusive; - = no result shown; [ ] = another dose, or the depositor's remark. Unless noted, calls follow the shape of the dose curve; as a rule, active = well fitted curve in the direction sought with a large enough effect; inconclusive = small, poorly fitted or top-dose-only effect, or another doubt; inactive = no such curve, though single readings can be large; an effect the other way counts as inactive or inconclusive.
SMILES,IL-1B inflam inh,HT1080NT lethal,TDP1 cell noCPT,DT40 TDP1 CPT,HT1080 IDH1KD tx
CC1(C)O[C@@H]2[C@H](O1)[C@@H](CO)O[C@H]2n1cnc2c(=O)[nH]cnc21,0,?,0,29µM,0
COc1ccc(C(C(=O)NCc2ccccc2)N(C(=O)c2snc(C(N)=O)c2N)c2ccccc2OC)cc1OC (centres undefined),0,0,?,?,0
COc1ccc(OCC(=O)Nc2cc(NC(=O)COc3ccc(OC)cc3)cc(C(=O)O)c2)cc1,0,0,0,0,0
CCOC(=O)Cc1csc(NC(=O)c2ccc(Cl)s2)n1,0,0,?,?,0
O=C(NCc1ccco1)C(c1ccccc1)N(Cc1ccccc1)C(=O)Cn1nnc2ccccc21 (centres undefined),?,0,?,?,0
CC1=NN(c2nc3ccccc3[nH]2)C(=O)/C1=C/N(C)C,0,21µM,?,4.6µM,2.9µM
COc1cc(NC(=O)c2cc(-c3ccc(C)cc3)on2)cc(OC)c1OC,0,0,?,0,0
Nc1ccc(-c2n[nH]c(=O)c3ccccc23)cc1N,0,0,?,0.461µM,0
Cc1cc(S(=O)(=O)N2CCOCC2)ccc1F,0,0,0,0,0
O=C(CCCSc1nc2ccccc2[nH]1)NC(c1ccccc1)c1ccccc1,0,0,15µM,12µM,0
CC(=O)Nc1ccc(NC(=O)COC(=O)/C(=C/c2ccccc2)n2nnnc2C)cc1,-75.7,?,13µM,11.6µM,?
CC(=O)Nc1ccc(S(=O)(=O)NCCC(=O)NCCCc2ccccc2)cc1,0,0,0,0,0
CC1=NN(/C(=N\c2nnc(C)s2)Nc2ccccc2)[C@H](c2cccc3ccccc23)S1,0,0,?,23µM,0
COCCn1c(=O)[nH]c2cc(C(=O)N3CCN(c4cccc(C)c4C)CC3)ccc2c1=O,0,0,20.6µM,14.6µM,0
O=C(COC(=O)c1cc(=O)[nH]c2ccccc12)Nc1nc(-c2ccc(F)cc2)cs1,0,0,0,0,0
CCC(=O)OC1(C(C)=O)CCC2C3CCC4=CC(=O)CCC4(C)C3CCC21C (centres undefined),0,0,23µM,0,0
Cc1nc2c(c(=O)n1CCC1=CCCCC1)c1nc3ccccc3nc1n2/N=C/c1ccccc1,0,0,?,?,0
Brc1c(C[n+]2ccccc2)nc2ccccn12,0,0,0,0,0
CCN(CC)S(=O)(=O)c1ccc(N2CCOCC2)c(NC(=O)CCOc2ccccc2)c1,0,0,15µM,?,0
COc1ccccc1-c1c(C)nn2c(N3CCN(c4ccc(Cl)cc4)CC3)cc(C)nc12,-,-,0,0,-
O=C(NCC1CCN(C(=O)c2ccc([N+](=O)[O-])cc2)CC1)C(=O)Nc1ccccc1,0,0,21µM,?,0
O=C1Nc2ccccc2-n2nnnc2C1N1CCN(c2ccc(C(F)(F)F)cc2[N+](=O)[O-])CC1 (centres undefined),0,?,16.4µM,23.1µM,?
Cc1cc(C)c2nccc(/C=C/c3ccc(N(C)C)cc3)c2c1,-,-,10µM,11µM,-
CNS(=O)(=O)c1cn(CC(=O)Nc2cccc(OC)c2)cc1S(=O)(=O)NC,-,-,0,0,-
O=C(CCCSc1nc2ccccc2[nH]1)N1CCN(c2ccccc2)CC1,0,0,?,?,0
SMILES,IL-1B inflam inh,HT1080NT lethal,TDP1 cell noCPT,DT40 TDP1 CPT,HT1080 IDH1KD tx
N#Cc1c(NCc2ccccc2)ccnc1Cl,0,0,20.6µM,?,0
Cc1nn2c(=O)cc(CSc3nc4ccccc4[nH]3)nc2s1,0,0,0,0,0
COC(=O)c1ccc2nc(-c3ccccc3)c(Cc3ccccc3C(F)(F)F)n2c1,0,0,0,0,0
CCOCCOC(=O)c1[nH]c2c(c1C)C(=O)CC(c1cc(OC)c(OC)c(OC)c1)C2 (centres undefined),0,0,9.2µM,10µM,0
COc1cc(CNc2ccc3[nH]c(=O)[nH]c3c2)cc(Cl)c1OCc1ccccc1F,-,-,8.2µM,12µM,-
Cc1ccccc1CNC(=O)C(=O)NCCC1CCCCN1S(=O)(=O)c1ccccc1 (centres undefined),0,0,18.4µM,16.4µM,0
Cc1ccc(S(=O)(=O)N(C)CC(=O)NNC(=O)CCS(=O)(=O)c2ccccc2)cc1,0,0[9.24 µM],0,0,0
Cn1c(N2CCN(C(=O)Nc3ccc(C(F)(F)F)cc3)CC2)nc2ccccc21,0,0,21µM,18µM,0
CN(C)c1nc(N)c([N+](=O)[O-])c(N2CCCCCC2)n1,?,0,0,0,0
CCCc1cc(=O)n2[nH]cc(-c3ccc(Cl)cc3)c2n1,0,?,5.8µM,5.8µM,?
CC(=O)NC/C(C)=N\Nc1ccc([N+](=O)[O-])cc1,0,4.6µM,?,?,3.7µM
COc1cc(C2NC(=S)NC3=C2CCc2ccccc23)cc(OC)c1OC (centres undefined),0,0,?,0,0
Cn1c(=O)c2c(nc(CN3CCN(c4ccccc4)CC3)n2Cc2ccccc2Cl)n(C)c1=O,0,0,15µM,?,0
Cc1nc(SCC(=O)NCc2ccco2)[nH]c(=O)c1C,0,?,0,23.1µM,0
Cc1cc(C(=O)Nc2ccccc2C(=O)O)c(C)o1,0,0,?,?,0
CC(=O)/C(=N\Nc1ccccc1)Oc1ccc([N+](=O)[O-])cc1,0,0,0,0,0
COc1ccc(CCNC(=O)c2cnc3sc(N4CCCCC4)nn3c2=O)cc1OC,-,-,?,23.1µM,-
CC(C)OP(=O)(OC(C)C)C(O)c1cccc([N+](=O)[O-])c1 (centres undefined),0,0,0,0,0
CCOC(=O)c1c(C)[nH]c(CCC(=O)NCc2cc(Br)ccc2OC)c1C,-,-,18µM,?,-
O=C(c1ccc([N+](=O)[O-])o1)N1CCN(c2nc3c(F)cc(F)cc3s2)CC1,-71,0,?,?,0
Nc1ccc(Oc2cc(N)cc(Oc3ccccc3)c2)cc1,?,0,0,0,0
Cc1ccc(C)c(CC(=O)N2CCCCC2c2cc(C(=O)Nc3ccc(F)c(Cl)c3)no2)c1 (centres undefined),0,?,23µM,21µM,0

# Source: PubChem (National Center for Advancing Translational Sciences (NCATS))
